Most compounds without a hit are left out; they make up all but 10% or so of the library.
HP1b chromo inh = inhibitors of HP1-beta chromodomain binding to methylated histone tails | AID 540317 | AlphaScreen HP1-beta / biotin-H3K9me3 peptide binding | hit rate 0.56% among 390,000 | Potency, µM (series often up to 114 µM), actives largely listed as inhibitors; also: nearly all actives have a fitted effect of over 70% in size
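HP1-beta protein (50 nM final) preincubated 30 min at room temperature with biotinylated H3(1-18)K9me3 peptide (50 nM) in PBS pH 7.4, 0.01% Tween-20, then compound added for 30 min. AlphaScreen streptavidin donor/nickel chelate acceptor beads (10 ug/mL final), 30 min dark, luminescence read.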
G9a block = blocks human histone lysine methyltransferase G9a; G9a H3K9 monomethylation, AlphaScreen, 2 h; Potency, µM (top dose mostly 102 µM), actives largely listed as inhibitors; AID 504332; hit rate 8.8% among 350,000; also: nearly all actives have a fitted effect of over 75% in size
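Quantitative HTS format: methyltransferase activity on a biotin-tagged H3K9 peptide is measured by AlphaScreen, using a rabbit anti-monomethyl-H3K9 antibody with streptavidin donor and anti-IgG acceptor beads. Final levels are 20 nM enzyme, 500 nM peptide, 20 uM SAM; 2 h RT.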
JMJD2A Tudor inh = blocks the human JMJD2A Tudor domain; AID 504339; Potency, µM (titrated, usually from 114 µM), hits mostly inhibitors; hit rate 4.4% among 390,000; AlphaScreen JMJD2A-Tudor / H3K4me3 peptide binding; also: nearly all actives have a fitted effect of over 50% in size
GLS inh = blocks human kidney-isoform glutaminase activity | hit rate 0.21% among 410,000 | O94925 | AID 624170 | GLS enzymatic activity, qHTS titration | Potency, µM (top dose mostly 45.5 µM), usual class: inhibitors
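Enzyme dispensed in phosphate buffer (45 mM, pH 8.2, 0.02% Tween-20), compounds pinned in, then 1 mM L-glutamine solution and the glutamate oxidase–HRP–Amplex Red mix added; fluorescence read immediately and again after 30 min at room temperature.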
BAZ2B inh = inhibitors of human BAZ2B bromodomain. Q9UIF8. AlphaScreen BAZ2B-H3K14Ac peptide displacement. Potency, µM (highest dose often 114 µM), hits mostly inhibitors. hit rate 4.4% among 360,000. AID 504333; also: nearly all actives have a fitted effect of over 60% in size
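Inhibition is scored as reduced AlphaScreen emission. The BAZ2B/b-H3(5-23)K14Ac complex (50 nM each) in PBS pH 7.4, 0.01% Tween-20 meets compound (up to 110 uM) for 30 min at RT before bead addition.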
Numbers stand for hits; 0 = inactive; ? = inconclusive; - = not tested or not shown; [ ] = remark or other dose. Calls follow the shape of the dose curve; as a rule, active = well fitted curve in the direction sought with a large enough effect; inconclusive = small, poorly fitted or top-dose-only effect, or another doubt; inactive = no such curve, though single readings can be large; an effect the other way counts as inactive or inconclusive.

SMILES | HP1b chromo inh | G9a block | JMJD2A Tudor inh | GLS inh | BAZ2B inh
CCOc1ccc(NC(=O)CN2CCSc3ccc(S(=O)(=O)N4CCCC4)cc32)cc1 | 0 | 0 | 0 | 0 | 0
CC(=O)Oc1ccc(N2C(=O)C3C(C2=O)C(C(=O)c2ccc(Cl)cc2)N2CCCC32)cc1 (configuration not stated) | ? | 0[12.7 µM] | 45µM | 0 | 0
Cc1ccc(/C=N/NS(=O)(=O)c2ccc([N+](=O)[O-])cc2)o1 | 0 | 0 | 0 | 0 | 0
S=C(Nc1cccc(Cl)c1)N1CCN(c2ccccn2)CC1 | 0 | - | 0 | 0 | 0
CCOc1ccc(Nc2nc(N3CCCC3)nc(N3CCN(c4ccc(OC)cc4)CC3)n2)cc1 | 0 | ? | 0 | 0 | 0
Cc1c(Br)c(-c2n[nH]c(=S)n2Cc2ccco2)nn1C | 0 | 10µM | ? | 0 | 0
C/C(CC(=O)NC1CCCCC1)=N\NC(=O)c1ccc(Br)cc1 | 0 | 0 | 0 | 0 | 0
CCN(CC)c1ccc(/C=N/NC(=O)c2nnn(-c3nonc3N)c2CN(C)C2CCCCC2)cc1 | - | - | - | 0 | -
N#C/C(=C\c1ccc(-c2cccc([N+](=O)[O-])c2)o1)C(=O)N1CCOCC1 | 0 | 0 | ? | 0 | 0
C=CCN1C(=O)C(CC(=O)Nc2ccc(OCCC)cc2)N(CCCN2CCN(Cc3ccccc3)CC2)C1=S (configuration not stated) | 0 | ? | ? | 0 | 10µM
COc1ccc(C(=O)/C=C/c2cn(CC(O)CN3CCN(C)CC3)c3ccccc23)cc1OC (configuration not stated) | 0 | 0 | 0 | 0 | 0
CCOc1ccc(OCC(=O)Nc2ccc(S(=O)(=O)Nc3cc(C)nc(C)n3)cc2)cc1 | 0 | 14µM | 0 | 0 | 0
COc1ccc(N2CCN(C3CCCN(C(=O)c4cccc(C)n4)C3)CC2)cc1 (configuration not stated) | 0 | 50.1µM | 0 | 0 | 0
COc1ccc(CCn2c(=S)[nH]c(=O)c3nccnc32)cc1OC | 0 | - | 0 | - | -
O=C(COC(=O)CCC(=O)c1cccs1)Nc1cccc(F)c1 | 0 | 0[12.7 µM] | 0 | 0 | 0
O=C(Nc1ccccc1N1CCCC1)C1CCN(S(=O)(=O)c2ccccc2C(F)(F)F)CC1 | 0 | 35.5µM | ? | 0 | 0
CC(=O)Oc1ccccc1/C=C/c1ccc2ccccc2[n+]1C | 0 | - | ? | 0 | ?
CCN(CC)c1ccc(NS(=O)(=O)c2ccc3c(c2)oc(=O)n3C)c(C)c1 | ? | 39.8µM | ? | 0 | 0
COc1ccc(CCNC(=O)Cn2nc(C)n3c(cc4occc43)c2=O)cc1OC | 0 | 0 | 0 | 0 | 0
C[C@H](CN1CCCC1)C(=O)c1ccc(C(F)(F)F)cc1 | - | - | - | 0 | -
Cc1cc(NS(=O)(=O)c2ccc(NC(=O)CSc3nc4ncc(Cl)cc4[nH]3)cc2)nc(C)n1 | 0 | 45µM | 0 | 0 | 0
CCn1c(CSCc2ccc(C)cc2)n[nH]c1=S | 0 | - | 32µM | 0 | ?
O=C(Nc1ccc2nc(SCC(=O)N3CCCc4ccccc43)sc2c1)c1ccccc1 | 0 | 0 | 0 | 0 | 0
Cc1cccc(N2CCN(S(=O)(=O)c3cccc4nonc34)CC2)c1C | 0 | 20µM | ? | 0 | ?
O=C(O)CSCC(=O)Nc1ccc(-c2nc3ccccc3s2)cc1 | 0 | 45µM | 0 | 0 | 0
SMILES | HP1b chromo inh | G9a block | JMJD2A Tudor inh | GLS inh | BAZ2B inh
Cc1nn(-c2ccccc2)c2c1cc1c(=O)n(C)c(=O)nc-1n2-c1cccc(Cl)c1 | 0 | 0 | 0 | 0 | -
Cc1nc(SCCC(C)C)c([N+](=O)[O-])[nH]1 | 0 | 28µM | 0 | 0 | 0
Cc1ccnc2nc(C(=O)Nc3nnc(CC(C)C)s3)nn12 | 0 | 25µM | 45µM | 0 | 0
Cc1c(C#N)c(O)n(CCO)c(=O)c1N=Nc1ccc2c(c1)COC2=O | 0 | 50.1µM | 0 | 0 | 0
OC[C@@H]1CN(Cc2ccc(Cl)cc2)C[C@H](n2cnc3c(NC4CC4)ncnc32)O1 | - | - | - | 0 | -
Cc1ccc(S(=O)(=O)Nc2cccc(C(=O)N3CCC(C(N)=O)CC3)c2)cc1 | 0 | 0[2.33 µM] | 0 | 0 | 0
Cc1ccc(S(=O)(=O)CCC(=O)Nc2cc(Cl)ccc2-n2cncn2)cc1 | 0 | 56µM | 0 | 0 | 0
Cc1sc2c(c1C)c(=O)n(-c1ccccc1)c(=O)n2CC(=O)c1ccc(Cl)cc1 | 0 | 0 | 0 | 0 | 0
O=C1OCC(CO)(CO)N=C1NNc1cc(Cl)ccc1Cl | 0 | 50µM | 0 | 0 | 0
Cc1nn2c(C)c(C(=O)Nc3ccccc3)cnc2c1C#N | 0 | 16µM | 0 | 0 | 0
Cc1csc(N(C)C(=O)CSc2nnc(COc3cccc4ccccc34)o2)n1 | 0 | 10µM | 0 | 0 | 0
COc1ccc(S(=O)(=O)NC(=O)C2(C)CCN2C(=O)C(C)(C)c2ccccc2)cc1 (configuration not stated) | - | - | - | 0 | -
CC(C)C[C@@H](CNC(=O)OC(C)(C)C)NC(=O)c1nc[nH]c1C(=O)N[C@@H](CC(C)C)C(=O)CNC[C@H](CC(C)C)NC(=O)c1nc[nH]c1C(=O)N[C@@H](Cc1c[nH]c2ccccc12)C(=O)OC(C)(C)C | 0 | - | 0 | 0 | -
Clc1cccc(CNc2cc(-c3ccccc3)nc3nncn23)c1 | 0 | 0 | 0 | 0 | 0
CCC(=O)Nc1ccc(NC(=O)c2ccccn2)cn1 | 0 | ? | 0 | 0 | 0
O=C(CC1SC(=O)N(c2ccccc2)C1=O)Nc1ccc(Cl)cc1 (configuration not stated) | 0 | 45µM | 0 | 11µM | 0
CCOC(=O)C(C)N1C(=O)S/C(=C\c2ccc(-c3ccccc3C(=O)O)o2)C1=O (configuration not stated) | ? | 10µM | 22µM | 13µM | 25µM
CNCCOc1ccccc1-c1ccccc1 | 0 | ? | 3.5µM | 0 | ?
CCOc1ccc(NC(=O)c2cc3ccccc3cc2O)cc1 | 0 | 0[12.7 µM] | 79µM | ? | 56µM
CC(=O)C(C(C)=O)C(NC(=O)c1cccnc1)(C(F)(F)F)C(F)(F)F | 0 | 0 | 3.5µM | ? | 0
C/C(CC(=O)NCc1ccccc1)=N\NC(N)=S | 0 | 3.2µM | ? | 0 | 0
COc1ccc(N2CCN(C(CNC(=O)C(=O)NCc3ccc(F)cc3)c3cccnc3)CC2)cc1 (configuration not stated) | 0 | 0 | 0 | 0 | 0
Cc1cccc(N2CC(C(=O)Nc3ccc(S(=O)(=O)N4CCCCC4)cc3)CC2=O)c1C (configuration not stated) | 0 | 0 | 0 | 0 | 0
Cc1nonc1C(=O)N/N=C/c1ccc(O)c(O)c1 | 0 | 45µM | 7.1µM | ? | 0

Screening results (PubChem BioAssay)
